Laboratory results taken from ChEMBL document CHEMBL1961873, “Compounds: GSK PKIS; Assays: Nanosyn kinase panel” (2012).

Columns and labels:
[1] = biological target: Protein kinase C gamma type (Homo sapiens) (UniProt P05129); details: at 1 µM;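 also: each value is an averaged percent inhibition of the enzyme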
[2] = biological target: T1, Protein kinase C iota type (Homo sapiens) (UniProt P41743); details: at 0.1 µM
T1 sequence (whole entry): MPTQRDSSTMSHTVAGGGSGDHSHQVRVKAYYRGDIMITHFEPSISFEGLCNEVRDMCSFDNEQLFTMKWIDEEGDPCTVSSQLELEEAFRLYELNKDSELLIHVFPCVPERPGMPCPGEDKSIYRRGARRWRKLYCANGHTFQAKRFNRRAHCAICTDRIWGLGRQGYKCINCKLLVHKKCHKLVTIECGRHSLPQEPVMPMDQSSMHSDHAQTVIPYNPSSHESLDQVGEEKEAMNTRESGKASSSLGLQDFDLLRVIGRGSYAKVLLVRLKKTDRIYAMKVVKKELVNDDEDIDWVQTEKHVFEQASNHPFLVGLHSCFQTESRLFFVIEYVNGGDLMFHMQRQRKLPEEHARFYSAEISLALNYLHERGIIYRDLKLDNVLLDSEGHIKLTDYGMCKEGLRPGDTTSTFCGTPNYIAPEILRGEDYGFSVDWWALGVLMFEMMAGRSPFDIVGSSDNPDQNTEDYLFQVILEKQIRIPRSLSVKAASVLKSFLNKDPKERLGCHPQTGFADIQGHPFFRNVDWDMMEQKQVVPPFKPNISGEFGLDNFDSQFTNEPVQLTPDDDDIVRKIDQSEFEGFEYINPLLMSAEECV

[3] = biological target: T1, Protein kinase C iota type (Homo sapiens); details: at 1 µM
[4] = biological target: Protein kinase C theta type (Homo sapiens) (UniProt Q04759); details: at 0.1 µM
Chain of Protein kinase C theta type (Homo sapiens) (Q04759 whole entry, looked up): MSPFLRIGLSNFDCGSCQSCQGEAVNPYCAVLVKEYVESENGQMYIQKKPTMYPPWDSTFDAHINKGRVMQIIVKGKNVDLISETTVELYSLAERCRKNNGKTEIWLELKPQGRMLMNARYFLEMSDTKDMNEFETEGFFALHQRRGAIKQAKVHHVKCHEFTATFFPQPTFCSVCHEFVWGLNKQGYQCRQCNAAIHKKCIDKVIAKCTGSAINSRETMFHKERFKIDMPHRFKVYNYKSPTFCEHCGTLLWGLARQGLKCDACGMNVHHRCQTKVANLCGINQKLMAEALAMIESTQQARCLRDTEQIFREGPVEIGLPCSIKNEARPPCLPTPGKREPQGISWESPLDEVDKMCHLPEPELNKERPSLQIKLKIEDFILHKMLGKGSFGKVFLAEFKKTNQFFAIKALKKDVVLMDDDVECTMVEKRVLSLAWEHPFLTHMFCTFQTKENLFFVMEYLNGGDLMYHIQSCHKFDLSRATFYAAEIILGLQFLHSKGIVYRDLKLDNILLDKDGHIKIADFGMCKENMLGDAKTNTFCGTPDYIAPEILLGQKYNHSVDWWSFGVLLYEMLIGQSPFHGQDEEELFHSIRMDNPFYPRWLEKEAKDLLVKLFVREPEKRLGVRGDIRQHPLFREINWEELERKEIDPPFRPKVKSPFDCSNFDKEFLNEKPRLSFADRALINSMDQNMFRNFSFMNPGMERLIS

[5] = biological target: Protein kinase C theta type (Homo sapiens) (UniProt Q04759); details: at 1 µM
[6] = biological target: Protein kinase C beta type (Homo sapiens) (UniProt P05771); details: at 0.1 µM
Chain of Protein kinase C beta type (Homo sapiens) (P05771 2-671 limits assumed): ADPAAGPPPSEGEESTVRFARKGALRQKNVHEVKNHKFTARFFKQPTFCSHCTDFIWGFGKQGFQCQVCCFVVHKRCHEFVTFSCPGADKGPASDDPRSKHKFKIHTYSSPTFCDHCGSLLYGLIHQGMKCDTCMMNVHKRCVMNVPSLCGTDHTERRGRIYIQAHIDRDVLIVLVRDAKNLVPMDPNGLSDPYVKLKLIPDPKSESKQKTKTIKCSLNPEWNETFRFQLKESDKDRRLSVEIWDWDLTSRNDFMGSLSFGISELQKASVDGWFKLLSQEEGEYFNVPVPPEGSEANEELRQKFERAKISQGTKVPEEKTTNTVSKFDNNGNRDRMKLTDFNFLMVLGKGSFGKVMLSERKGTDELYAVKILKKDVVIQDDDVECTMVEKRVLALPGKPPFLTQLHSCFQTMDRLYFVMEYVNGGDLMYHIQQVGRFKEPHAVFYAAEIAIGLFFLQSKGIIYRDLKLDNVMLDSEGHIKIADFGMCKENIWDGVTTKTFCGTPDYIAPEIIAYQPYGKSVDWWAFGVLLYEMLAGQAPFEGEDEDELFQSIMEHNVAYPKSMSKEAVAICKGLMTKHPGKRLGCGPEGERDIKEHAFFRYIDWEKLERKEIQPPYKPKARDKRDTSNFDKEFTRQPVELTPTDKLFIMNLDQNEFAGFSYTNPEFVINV

[7] = biological target: Protein kinase C beta type (Homo sapiens) (UniProt P05771); details: at 1 µM
[8] = biological target: T2, Serine/threonine-protein kinase D1 (Homo sapiens) (UniProt Q15139); details: at 0.1 µM
T2 sequence (whole entry): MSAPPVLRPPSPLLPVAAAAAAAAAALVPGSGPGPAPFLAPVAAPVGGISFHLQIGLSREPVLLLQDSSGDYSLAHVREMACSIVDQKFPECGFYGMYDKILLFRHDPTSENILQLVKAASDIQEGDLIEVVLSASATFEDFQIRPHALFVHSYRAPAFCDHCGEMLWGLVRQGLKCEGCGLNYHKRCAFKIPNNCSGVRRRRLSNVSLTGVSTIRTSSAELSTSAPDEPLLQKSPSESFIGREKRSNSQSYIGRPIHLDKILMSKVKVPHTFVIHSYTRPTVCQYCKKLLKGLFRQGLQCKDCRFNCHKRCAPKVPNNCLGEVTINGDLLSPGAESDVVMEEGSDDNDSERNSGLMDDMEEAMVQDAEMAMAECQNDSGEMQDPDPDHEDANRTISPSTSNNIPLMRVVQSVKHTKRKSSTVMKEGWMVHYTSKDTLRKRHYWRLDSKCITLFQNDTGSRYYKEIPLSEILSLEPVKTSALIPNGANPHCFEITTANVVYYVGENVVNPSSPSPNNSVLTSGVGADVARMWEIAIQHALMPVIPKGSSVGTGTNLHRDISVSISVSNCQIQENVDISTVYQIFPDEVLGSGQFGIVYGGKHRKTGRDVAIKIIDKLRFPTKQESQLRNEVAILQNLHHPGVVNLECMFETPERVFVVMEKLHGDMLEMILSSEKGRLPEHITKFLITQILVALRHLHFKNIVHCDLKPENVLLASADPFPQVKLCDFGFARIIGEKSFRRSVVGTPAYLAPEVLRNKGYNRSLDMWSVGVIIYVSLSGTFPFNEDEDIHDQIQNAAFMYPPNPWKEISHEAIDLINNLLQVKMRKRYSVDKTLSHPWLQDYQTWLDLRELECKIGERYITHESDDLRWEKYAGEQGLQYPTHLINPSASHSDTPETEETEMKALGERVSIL

[9] = biological target: T2, Serine/threonine-protein kinase D1 (Homo sapiens); details: at 1 µM
[10] = biological target: T3, Serine/threonine-protein kinase D2 (Homo sapiens) (UniProt Q9BZL6); details: at 0.1 µM
T3 sequence (whole entry): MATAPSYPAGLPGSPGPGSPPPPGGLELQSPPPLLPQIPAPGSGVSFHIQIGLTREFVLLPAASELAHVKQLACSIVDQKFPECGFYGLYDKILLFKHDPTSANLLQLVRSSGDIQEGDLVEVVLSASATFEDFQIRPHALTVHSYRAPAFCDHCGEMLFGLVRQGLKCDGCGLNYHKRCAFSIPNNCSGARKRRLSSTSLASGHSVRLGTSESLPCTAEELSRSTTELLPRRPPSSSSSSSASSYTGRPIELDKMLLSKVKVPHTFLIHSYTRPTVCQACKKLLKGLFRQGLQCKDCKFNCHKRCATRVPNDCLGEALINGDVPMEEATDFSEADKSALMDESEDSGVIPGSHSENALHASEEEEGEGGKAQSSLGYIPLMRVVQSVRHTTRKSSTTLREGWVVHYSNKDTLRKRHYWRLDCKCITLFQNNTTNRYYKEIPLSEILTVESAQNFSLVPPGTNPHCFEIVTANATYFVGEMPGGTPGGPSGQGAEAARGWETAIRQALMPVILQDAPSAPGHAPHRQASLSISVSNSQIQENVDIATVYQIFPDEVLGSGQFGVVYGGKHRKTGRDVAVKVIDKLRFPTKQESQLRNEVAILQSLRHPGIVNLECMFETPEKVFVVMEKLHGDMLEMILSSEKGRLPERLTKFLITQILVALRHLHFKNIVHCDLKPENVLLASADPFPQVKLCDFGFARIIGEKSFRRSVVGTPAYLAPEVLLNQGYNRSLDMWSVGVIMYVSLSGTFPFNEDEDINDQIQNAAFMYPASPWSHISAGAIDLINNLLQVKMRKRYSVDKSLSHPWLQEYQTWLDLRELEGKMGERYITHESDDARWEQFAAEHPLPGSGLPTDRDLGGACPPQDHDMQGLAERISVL

[11] = biological target: T3, Serine/threonine-protein kinase D2 (Homo sapiens); details: at 1 µM
[12] = biological target: T4, Serine/threonine-protein kinase D3 (Homo sapiens) (UniProt O94806); details: at 0.1 µM
T4 sequence (whole entry): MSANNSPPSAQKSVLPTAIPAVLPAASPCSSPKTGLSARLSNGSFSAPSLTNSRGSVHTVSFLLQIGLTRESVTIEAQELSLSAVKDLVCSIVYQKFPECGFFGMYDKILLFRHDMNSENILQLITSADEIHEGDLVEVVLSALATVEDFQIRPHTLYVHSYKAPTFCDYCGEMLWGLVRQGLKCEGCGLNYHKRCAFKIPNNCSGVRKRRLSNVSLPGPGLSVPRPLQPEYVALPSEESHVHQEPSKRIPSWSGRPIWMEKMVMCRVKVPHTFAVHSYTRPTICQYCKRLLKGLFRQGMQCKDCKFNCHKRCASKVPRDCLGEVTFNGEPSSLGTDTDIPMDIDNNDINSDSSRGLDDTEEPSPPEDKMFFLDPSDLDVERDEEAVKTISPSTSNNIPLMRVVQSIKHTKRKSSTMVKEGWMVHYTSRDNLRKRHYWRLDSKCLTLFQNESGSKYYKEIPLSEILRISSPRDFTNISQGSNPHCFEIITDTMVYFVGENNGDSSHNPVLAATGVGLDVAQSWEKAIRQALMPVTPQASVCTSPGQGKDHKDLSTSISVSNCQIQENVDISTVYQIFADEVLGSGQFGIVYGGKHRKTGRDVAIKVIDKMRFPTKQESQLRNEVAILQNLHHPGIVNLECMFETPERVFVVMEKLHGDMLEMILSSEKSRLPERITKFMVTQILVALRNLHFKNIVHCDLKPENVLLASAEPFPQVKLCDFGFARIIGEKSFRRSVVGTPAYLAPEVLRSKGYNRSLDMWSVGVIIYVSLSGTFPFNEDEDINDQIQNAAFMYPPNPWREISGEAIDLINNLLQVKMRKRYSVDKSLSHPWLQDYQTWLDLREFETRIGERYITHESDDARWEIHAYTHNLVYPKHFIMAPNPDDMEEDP

[13] = biological target: T4, Serine/threonine-protein kinase D3 (Homo sapiens); details: at 1 µM
[14] = biological target: T5, cGMP-dependent protein kinase 1 (Homo sapiens) (UniProt Q13976); details: at 0.1 µM
T5 sequence (whole entry): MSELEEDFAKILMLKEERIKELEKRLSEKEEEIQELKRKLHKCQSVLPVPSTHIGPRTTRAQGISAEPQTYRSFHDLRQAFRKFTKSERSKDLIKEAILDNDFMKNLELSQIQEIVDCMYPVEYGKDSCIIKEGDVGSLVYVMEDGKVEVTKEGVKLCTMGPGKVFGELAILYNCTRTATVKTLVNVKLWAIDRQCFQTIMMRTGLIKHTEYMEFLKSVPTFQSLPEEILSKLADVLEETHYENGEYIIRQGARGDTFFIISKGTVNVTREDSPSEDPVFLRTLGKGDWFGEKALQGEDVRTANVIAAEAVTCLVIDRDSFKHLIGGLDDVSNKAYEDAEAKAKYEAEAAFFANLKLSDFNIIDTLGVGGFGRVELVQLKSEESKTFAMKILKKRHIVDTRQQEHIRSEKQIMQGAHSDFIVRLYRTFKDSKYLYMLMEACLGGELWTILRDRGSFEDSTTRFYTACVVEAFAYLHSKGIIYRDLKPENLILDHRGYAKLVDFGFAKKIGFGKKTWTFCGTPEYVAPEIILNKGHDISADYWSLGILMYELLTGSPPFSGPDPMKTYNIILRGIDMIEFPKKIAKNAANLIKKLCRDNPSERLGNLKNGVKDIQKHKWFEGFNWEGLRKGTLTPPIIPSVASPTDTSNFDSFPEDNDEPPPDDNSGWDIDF

[15] = biological target: T5, cGMP-dependent protein kinase 1 (Homo sapiens); details: at 1 µM
[16] = biological target: T6, cGMP-dependent protein kinase 2 (Homo sapiens) (UniProt Q13237); details: at 0.1 µM
T6 sequence (whole entry): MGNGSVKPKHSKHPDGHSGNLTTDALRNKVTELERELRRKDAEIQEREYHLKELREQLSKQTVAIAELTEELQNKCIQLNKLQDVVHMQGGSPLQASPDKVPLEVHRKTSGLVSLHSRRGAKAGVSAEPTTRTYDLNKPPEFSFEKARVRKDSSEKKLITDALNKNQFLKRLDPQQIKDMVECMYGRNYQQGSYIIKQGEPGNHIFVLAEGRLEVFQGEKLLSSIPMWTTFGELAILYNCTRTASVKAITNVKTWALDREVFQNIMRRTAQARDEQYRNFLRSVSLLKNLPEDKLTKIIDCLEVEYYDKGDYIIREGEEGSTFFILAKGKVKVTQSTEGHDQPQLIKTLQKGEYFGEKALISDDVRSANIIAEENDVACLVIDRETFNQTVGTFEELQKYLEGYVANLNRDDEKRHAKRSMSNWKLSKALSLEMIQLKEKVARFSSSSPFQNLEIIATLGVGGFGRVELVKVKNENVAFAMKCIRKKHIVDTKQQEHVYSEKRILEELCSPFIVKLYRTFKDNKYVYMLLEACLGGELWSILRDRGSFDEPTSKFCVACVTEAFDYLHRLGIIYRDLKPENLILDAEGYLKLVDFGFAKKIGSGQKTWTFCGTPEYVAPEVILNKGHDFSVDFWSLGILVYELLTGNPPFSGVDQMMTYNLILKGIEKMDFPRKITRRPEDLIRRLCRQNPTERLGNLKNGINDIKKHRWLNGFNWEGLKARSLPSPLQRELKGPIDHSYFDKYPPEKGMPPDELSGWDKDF

[17] = biological target: T6, cGMP-dependent protein kinase 2 (Homo sapiens); details: at 1 µM
[18] = biological target: T7, cAMP-dependent protein kinase catalytic subunit PRKX (Homo sapiens) (UniProt P51817); details: at 0.1 µM
T7 sequence (whole entry): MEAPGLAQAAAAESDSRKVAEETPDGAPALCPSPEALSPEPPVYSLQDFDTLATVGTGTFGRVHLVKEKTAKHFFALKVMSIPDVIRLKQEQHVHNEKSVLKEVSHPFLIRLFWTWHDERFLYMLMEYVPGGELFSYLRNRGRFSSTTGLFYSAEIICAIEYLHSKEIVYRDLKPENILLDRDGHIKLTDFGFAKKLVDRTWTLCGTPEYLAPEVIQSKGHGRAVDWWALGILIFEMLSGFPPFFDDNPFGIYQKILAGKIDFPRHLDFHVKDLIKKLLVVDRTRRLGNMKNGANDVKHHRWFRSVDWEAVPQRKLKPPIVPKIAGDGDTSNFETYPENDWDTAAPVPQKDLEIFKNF

[19] = biological target: T7, cAMP-dependent protein kinase catalytic subunit PRKX (Homo sapiens); details: at 1 µM
[20] = biological target: Rho-associated protein kinase 1 (Homo sapiens) (UniProt Q13464); details: at 0.1 µM;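 also: values are mean percent inhibition of ROCK1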
Chain of Rho-associated protein kinase 1 (Homo sapiens) (Q13464 2-1354 limits assumed): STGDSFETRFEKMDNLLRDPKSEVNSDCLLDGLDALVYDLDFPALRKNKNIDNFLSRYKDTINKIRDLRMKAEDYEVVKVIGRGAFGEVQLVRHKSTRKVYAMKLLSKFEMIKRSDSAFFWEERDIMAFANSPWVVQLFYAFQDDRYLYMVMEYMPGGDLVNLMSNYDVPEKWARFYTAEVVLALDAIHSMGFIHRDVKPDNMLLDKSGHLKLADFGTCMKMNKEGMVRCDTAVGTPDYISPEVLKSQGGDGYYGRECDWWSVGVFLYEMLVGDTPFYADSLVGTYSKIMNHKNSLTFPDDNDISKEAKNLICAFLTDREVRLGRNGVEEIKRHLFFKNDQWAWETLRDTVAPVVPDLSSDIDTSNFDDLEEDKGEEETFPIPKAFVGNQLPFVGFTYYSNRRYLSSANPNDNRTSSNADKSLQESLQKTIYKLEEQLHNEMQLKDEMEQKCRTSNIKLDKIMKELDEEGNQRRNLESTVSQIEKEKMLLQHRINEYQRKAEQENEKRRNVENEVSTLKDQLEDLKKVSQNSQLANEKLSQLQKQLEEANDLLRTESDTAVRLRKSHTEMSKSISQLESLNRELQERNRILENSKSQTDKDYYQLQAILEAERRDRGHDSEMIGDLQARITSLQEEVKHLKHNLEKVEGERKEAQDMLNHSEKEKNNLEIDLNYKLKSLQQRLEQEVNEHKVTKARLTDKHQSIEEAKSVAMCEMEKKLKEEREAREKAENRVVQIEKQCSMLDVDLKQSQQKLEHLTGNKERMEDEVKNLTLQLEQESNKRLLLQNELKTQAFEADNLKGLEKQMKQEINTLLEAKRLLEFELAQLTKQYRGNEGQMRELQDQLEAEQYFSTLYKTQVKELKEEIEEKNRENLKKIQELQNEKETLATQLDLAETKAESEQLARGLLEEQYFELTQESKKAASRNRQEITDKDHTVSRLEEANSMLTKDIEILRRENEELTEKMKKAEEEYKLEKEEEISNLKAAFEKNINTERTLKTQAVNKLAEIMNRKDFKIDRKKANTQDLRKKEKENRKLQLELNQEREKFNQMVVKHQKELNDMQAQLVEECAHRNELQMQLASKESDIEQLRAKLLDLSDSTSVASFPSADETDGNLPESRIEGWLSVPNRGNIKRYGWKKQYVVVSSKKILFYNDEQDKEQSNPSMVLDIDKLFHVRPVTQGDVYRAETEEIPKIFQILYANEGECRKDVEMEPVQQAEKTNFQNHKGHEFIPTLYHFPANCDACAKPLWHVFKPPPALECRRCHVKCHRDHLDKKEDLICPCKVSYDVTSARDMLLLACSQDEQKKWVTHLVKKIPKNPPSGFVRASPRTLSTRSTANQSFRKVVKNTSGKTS

SMILES	inhibition [1] [%]	inhibition [2] [%]	inhibition [3] [%]	inhibition [4] [%]	inhibition [5] [%]	inhibition [6] [%]	inhibition [7] [%]	inhibition [8] [%]	inhibition [9] [%]	inhibition [10] [%]	inhibition [11] [%]	inhibition [12] [%]	inhibition [13] [%]	inhibition [14] [%]	inhibition [15] [%]	inhibition [16] [%]	inhibition [17] [%]	inhibition [18] [%]	inhibition [19] [%]	inhibition [20] [%]
Oc1cccc(-c2nc(-c3ccccc3)[nH]c2-c2ccncc2)c1	5.82	1.08	0.18	2.11	3.65	0.99	7.1	3.05	5.51	3.64	7.13	2.71	4.25	2.56	5.69	1.58	6.36	2.36	2.93	0.52
N#Cc1c(NC(=O)c2ccccc2F)sc2c1CCCC2	0.15	-1.48	-0.75	-0.76	-0.86	-0.47	0.43	-1.42	0.24	0.84	1.58	-2.11	-0.58	-2.04	-0.46	-1.17	-0.91	-0.74	-0.83	-0.67
COc1ccc(-c2nn3ncccc3c2-c2ccnc(Nc3cccc(C(F)(F)F)c3)n2)cc1	1.55	0.94	-0.08	1.65	0.8	1.35	2.07	3.56	3.79	1.6	3.1	3.18	3.3	1.97	2.64	1.78	2.6	2.11	1.89	0.25
CS(=O)(=O)CCNCc1nc(-c2ccc3ncnc(Nc4ccc(OCc5cccc(C(F)(F)F)c5)cc4)c3c2)cs1	1.21	-0.91	-0.71	0.61	0.48	0.86	1.98	1.69	0.7	1.93	0.2	0.92	2.19	0.49	2.23	0.51	1.54	0.7	-0.71	-0.53
